# Test results taken from PubChem BioAssay AID2685 (National Center for Advancing Translational Sciences (NCATS), 2010).
# The campaign covered roughly 320,000 compounds. About 2,100 (0.66%) were called active. Not shown: some 53% with an inconclusive outcome. Calls come from the whole dose curve; as a rule, active = well fitted inhibition curve with a large enough effect in the signal ratio, with a control signal flat (not every such curve was filed as active); inconclusive = small, poorly fitted or top-dose-only effect, or effect the other way, or a change in a side signal; inactive = flat fitted curve, though single readings scatter; the % refers to the signal ratio. Shown is part of a subset that was picked to be rich in actives.
# Test: qHTS Assay for Lipid Storage Modulators in Drosophila S3 Cells;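 for cell number change: cells counted by Cell Tracker Red CMTPX staining in the red channel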
# Details: BODIPY lipid droplet fluorescence, 18-24 h, cells fed with added oleic acid; cell number change: measured here: cell count max response; series mostly up to 46.1 µM
# How it was run: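 Drosophila S3 cells loaded with oleic acid (400 uM, as added) and compounds at several concentrations; lipid droplets imaged by 488-nm laser-scanning cytometry, 500–530 nm intensity and object ratio to cell channel. Percent activity normalized to 20 uM Triacsin C.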
# Potency is the fitted concentration of half-maximal effect.
SMILES,Potency,cell number change,outcome
CCc1ccc(-c2cc(C)no2)cc1S(=O)(=O)N1CCCN(Cc2ccc(F)cc2)C1,inactive,2.69%,
CCCCCCCCOC(=O)CCn1[nH]c(=O)c2ccccc2c1=O,inactive,-16.3%,
c1csc(Cc2nc3ccccc3[nH]2)c1,inactive,,
O=C1Nc2ncccc2OC1CCCl (configuration not stated),inactive,11.9%,
COc1ccc(CNc2nc3ccccc3n2Cc2ccc(Cl)cc2)cc1OC,inactive,-0.354%,
Cn1c(=O)c(Nc2ccc(O)cc2)c2c3c(cccc31)C(=O)c1ccccc1-2,inactive,4.29%,
O=C(NCCCN1CCOCC1)c1ccc2ccccc2c1,,,inactive [at 0.0737 µM]
Cc1sc2ncn(CC(=O)N3CCCCC3)c(=O)c2c1S(=O)(=O)N1CCC(C)CC1,inactive,18.5%,
Cc1cc(C)cc(-n2c(N)c(C(=O)Nc3c(C)n(C)n(-c4ccccc4)c3=O)c3nc4ccccc4nc32)c1,inactive,0.326%,
CCOC(=O)C(C(=O)OCC)c1c([N+](=O)[O-])c(=O)n2c3c(cccc13)CCC2,inactive,0.163%,
COc1ccc(S(=O)(=O)N2CCCC(C(=O)N3CCOCC3)C2)cc1C (configuration not stated),inactive,17.1%,
CC1CC(C)CN(C(=O)COC(=O)c2c[nH]c3ccccc23)C1 (configuration not stated),0.92 µM (active),-17%,
O=C(NCC(c1ccccc1)N1CCCC1)C1CCN(C(=O)Nc2ccccc2)CC1 (configuration not stated),inactive,-22%,
COc1ccc(-n2nnnc2SCC(=O)NNC(=O)c2ccc([N+](=O)[O-])cc2)cc1,inactive,9.64%,
COc1ccc([N+](=O)[O-])cc1NC(=S)NC(C)=O,inactive,0.615%,
CCOC(=O)NCc1ccc2[nH]c(C)cc2c1,inactive,16.1%,
NC(=O)c1ccc(Oc2ccc3c(c2)CCC3)c([N+](=O)[O-])c1,2.91 µM (active),-16.2%,
CCOc1ccc(S(=O)(=O)NCC2CCCO2)cc1NC(=O)c1ccccc1F (configuration not stated),inactive,23.9%,
CCOC(=O)C1CCN(c2nc(-c3ccc(C)cc3)nc3ccccc23)CC1,inactive,-12.1%,
O=C(COC(=O)c1c2c(nc3ccccc13)/C(=C\c1cccs1)CCC2)Nc1ccccc1Cl,0.58 µM (active),-12.6%,
CCc1ccc(S(=O)(=O)Nc2ccncc2)cc1,inactive,-6.32%,

SMILES,Potency,cell number change,outcome
O=C(O)CCN=CC1=C(O)CC(c2ccccc2)CC1=O (configuration not stated),1.03 µM (active),15.8%,
COc1ccc(NC(=O)C2CCCN(S(=O)(=O)c3ccc4c(c3)oc(=O)n4C)C2)c(OC)c1 (configuration not stated),inactive,13.3%,
COc1cccc(-c2cccc(NC(=O)C3CCN(Cc4ccc(CO)o4)CC3)c2)c1,inactive,-8.92%,
COC(=O)C1=C(C)N=C2SC(C#N)=C(N)N2C1c1cccc(OC)c1 (configuration not stated),inactive,-6.05%,
O=C(NCCCN1CCCCC1)C1CCCN(c2ncnc3c2nc2n3CCCCC2)C1 (configuration not stated),29.1 µM (active),-4.96%,
COc1ccc(N2CCN(CC(O)COc3ccc4c(c3)CCC4)CC2)cc1 (configuration not stated),inactive,10.4%,
Cc1ccccc1-n1nc2c(c1NC(=O)c1cccs1)CS(=O)(=O)C2,inactive,,
COc1ccc(CN2C(=O)c3cccnc3C2=O)cc1S(=O)(=O)NC1CCCCC1C (configuration not stated),inactive,-3.23%,
Cn1cc(/C=C/c2cc[n+](C)cc2)c2cc(F)ccc21,25.9 µM (active),5.37%,
CCOC(=O)c1cc(CC)sc1NC(=O)CN1CCN(C(=O)C2CCCO2)CC1 (configuration not stated),inactive,-6.11%,
COc1cccc(C2=NOC(C(=O)Nc3ccc(OC)c(OC)c3)C2)c1 (configuration not stated),11.6 µM (active),,
COc1ccc(CN2CC(=O)N(c3ccc(C)cc3C)C2=S)cc1OC,inactive,8.06%,
O=C(CN1CCCc2ccccc21)NC(=O)NCc1ccco1,inactive,15.9%,
COc1cccc(CNC(=O)C2CCCN(c3ncnc4c3nc3n4CCCCC3)C2)c1 (configuration not stated),inactive,,
CCOC(=O)Cc1nnc(NC(=O)CSc2ccc(C)cc2)s1,inactive,10.4%,
COc1ccc(C(=O)Oc2cc(/C=N/NS(=O)(=O)c3ccccc3)ccc2OC)cc1,inactive,-2.45%,
CCOC(=O)C1[C@H]2C(=O)N(C(C)c3ccc(OC)cc3)C[C@]23C=C[C@H]1O3 (some centres not stated),inactive,-3.61%,
CC(C)c1nnc(NC(=O)c2ccc3ccccc3c2)s1,inactive,-0.433%,
COCCN(C(=O)c1ccccc1F)c1nnc(-c2ccc(OC)cc2)s1,18.4 µM (active),-15.3%,
CC(=O)NCCC(=O)Nc1ncc(S(=O)(=O)c2ccc([N+](=O)[O-])cc2)s1,inactive,18.8%,
COc1ccccc1NS(=O)(=O)c1ccc2oc(=S)[nH]c2c1,inactive,9.13%,

SMILES,Potency,cell number change,outcome
Cc1cc(Cl)ccc1NC(=O)CN1CCN(C(=O)c2ccco2)CC1,4.61 µM (active),2.78%,
O=C(COC(=O)Cc1n[nH]c(=O)c2ccccc12)Nc1ccc(Cl)cc1F,inactive,-2.17%,
CCC(=O)Nc1ccc(/C=C(\C(C)=O)C(=O)c2ccccc2)cc1,inactive,-16.8%,
O=S(=O)(c1ccccc1)N1CCN(c2cccc(Cl)c2)CC1,inactive,-13.5%,
Cn1cncc1C#Cc1ccc2cc(CCO)oc(=O)c2c1,1.3 µM (active),17.2%,
COc1ccc(C)cc1NC(=O)C1CCN(S(=O)(=O)c2cccc3nonc23)CC1,3.66 µM (active),15.9%,
O=C(CSc1ccc(Cl)cc1)Nn1cnnc1,16.4 µM (active),7.58%,
COc1ccc(OC)c(S(=O)(=O)NC2CC2)c1,inactive,-2.27%,
CCOc1ccc(N(C(C)C(=O)NC2CCCCCC2)S(C)(=O)=O)cc1 (configuration not stated),inactive,,
CC(C)NC(=O)CN(Cc1ccccc1)S(=O)(=O)c1ccccc1,inactive,1.76%,
COc1cccc(CN2CC(C(=O)N3CCOCC3)CCC2=O)c1 (configuration not stated),inactive,-3.29%,
Cc1ccccc1OCC1CNC(=O)O1 (configuration not stated),inactive,6.67%,
CC(=O)c1ccc(Oc2cc(C(F)(F)F)cnc2C(N)=O)cc1,inactive,26.2%,
COc1ccc(CN(CC(=O)NC2CCCC2)C(=O)CCC(=O)Nc2nc(C)cs2)cc1,4.61 µM (active),2.99%,
CS(=O)(=O)NCc1ccc(C(=O)NC2CCCCC2)cc1,inactive,,
Cc1cccc(NC(=O)CC2C(=O)NC3CCCCC3N2C(=O)c2ccccc2Cl)c1 (configuration not stated),inactive,7.35%,
O=C(c1ccc(CS(=O)c2cccc(Cl)c2)o1)N1CCOCC1 (configuration not stated),inactive,-42.8%,
C/C(CC(=O)NC12CC3CC(CC(C3)C1)C2)=N\NC(=O)c1cnccn1,inactive,1.39%,
COc1cccc(CNC(=O)CCCn2ncn3c(cc4occc43)c2=O)c1,inactive,-2.59%,
CCc1ccc(NC(=O)C/C(C)=N/NC(=O)OCc2ccc(OC)cc2)cc1,inactive,1.96%,
